Test results as given in PubChem BioAssay.
The source made the active and inactive calls.

Tests used:
[1] = anti-His antibody binders, primary screen, artefact control for SMM control protein annotation, biochemical, small-molecule microarray, 635 nm fluorescence (AID 1128); conditions: anti-His Alexa647 antibody binding, higher = more signal;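 further: score merges feature fluorescence with signal-to-noise for each printed compound spot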
[2] = system: Human papillomavirus type 1a E7 protein (residues 1-88); test: HPV1a E7 small-molecule binders, primary screen, biochemical, small-molecule microarray, residues 1-88, 635 nm (AID 1129); conditions: small-molecule microarray binding, fluorescence 635 nm; higher = more signal
[3] = molecular target: Focal adhesion kinase 1 (Homo sapiens) (UniProt Q05397); test: small-molecule microarray binders of FAK, primary screen, biochemical, 635/667 nm fluorescence, BSA, DTT (AID 1130); conditions: PTK2 binding, 635 nm fluorescence, higher = more signal;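 further: composite of spot emission at 667 nm and signal to noise over triplicate slides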
[4] = system: Fibrinogen (Alexa647-labelled); test: fibrinogen binders on compound microarrays, profiling panel, artefact control for SMM control-protein annotation, biochemical, small-molecule microarray, 635/667 nm fluorescence (AID 1131); conditions: fibrinogen-A647 binding fluorescence, higher = more signal;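 further: z-score merges 667 nm fluorescence with per-spot signal-to-noise over triplicate slides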
[5] = molecular target: Follistatin (Homo sapiens) (UniProt P19883); test: follistatin binders on small-molecule microarrays, primary screen, biochemical, small-molecule microarray, 635/667 nm fluorescence (AID 1132); conditions: FST binding, 635 nm fluorescence, higher = more signal
[6] = molecular target: Fibroblast growth factor 2 (Homo sapiens) (UniProt P09038); test: FGF2 binders on small-molecule microarrays, primary screen, biochemical, small-molecule microarray, 635/667 nm fluorescence (AID 1133); conditions: small-molecule microarray binding, FGF2, fluorescence 635/667; higher = more signal
[7] = mitochondrial membrane potential change in A549 cells, profiling panel, cell-based, JC-1 fluorescence, basal, 24 h, 100 nL (AID 1138); conditions: higher = more signal;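 further: A549 lung adenocarcinoma cells under basal conditions with no added stimulus; test concentration not given here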
Lefty1 = Lefty1 binders on small-molecule microarrays, primary screen, biochemical, small-molecule microarray, 635/667 nm fluorescence (AID 1139); conditions: small-molecule microarray binding, fluorescence 635/667; higher = more signal
[8] = system: wheat germ agglutinin (Triticum aestivum), Alexa647-labelled; test: wheat germ agglutinin binders on compound microarrays, profiling panel, artefact control for SMM control-protein annotation, biochemical, small-molecule microarray, 635/667 nm fluorescence (AID 1140); conditions: WGA-A647 binding, 635 nm fluorescence, higher = more signal;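 further: score merges 667 nm feature emission with signal to noise over triplicate slides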
[9] = molecular target: Luciferin 4-monooxygenase (Photinus pyralis) (UniProt P08659); test: firefly luciferase enzyme inhibitors, primary screen, biochemical, luminescence, purified enzyme, 2006 set (AID 1141); conditions: SteadyGlo luminescence, 30 min, higher = more signal, called active from +8 up or from −8 down;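 further: cell-free assay with purified firefly luciferase at 100 ng per well in PBS; test concentration not given here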
Sequence of Luciferin 4-monooxygenase (Photinus pyralis) (P08659 whole entry, looked up): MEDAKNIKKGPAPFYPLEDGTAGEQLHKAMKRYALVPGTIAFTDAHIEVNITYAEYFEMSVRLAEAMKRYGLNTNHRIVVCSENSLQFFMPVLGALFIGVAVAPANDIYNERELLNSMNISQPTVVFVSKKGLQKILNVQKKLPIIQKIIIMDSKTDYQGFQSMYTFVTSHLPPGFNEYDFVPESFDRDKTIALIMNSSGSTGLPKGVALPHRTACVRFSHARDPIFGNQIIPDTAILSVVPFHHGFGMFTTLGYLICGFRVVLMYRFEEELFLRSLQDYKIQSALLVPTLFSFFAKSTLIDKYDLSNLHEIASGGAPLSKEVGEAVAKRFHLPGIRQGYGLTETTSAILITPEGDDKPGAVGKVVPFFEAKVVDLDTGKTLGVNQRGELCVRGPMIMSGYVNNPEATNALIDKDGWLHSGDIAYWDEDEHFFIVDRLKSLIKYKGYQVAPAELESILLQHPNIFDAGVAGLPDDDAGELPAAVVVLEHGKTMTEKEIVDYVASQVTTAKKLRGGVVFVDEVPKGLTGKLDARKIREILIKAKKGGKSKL

Sequence of Focal adhesion kinase 1 (Homo sapiens) (Q05397 whole entry, looked up): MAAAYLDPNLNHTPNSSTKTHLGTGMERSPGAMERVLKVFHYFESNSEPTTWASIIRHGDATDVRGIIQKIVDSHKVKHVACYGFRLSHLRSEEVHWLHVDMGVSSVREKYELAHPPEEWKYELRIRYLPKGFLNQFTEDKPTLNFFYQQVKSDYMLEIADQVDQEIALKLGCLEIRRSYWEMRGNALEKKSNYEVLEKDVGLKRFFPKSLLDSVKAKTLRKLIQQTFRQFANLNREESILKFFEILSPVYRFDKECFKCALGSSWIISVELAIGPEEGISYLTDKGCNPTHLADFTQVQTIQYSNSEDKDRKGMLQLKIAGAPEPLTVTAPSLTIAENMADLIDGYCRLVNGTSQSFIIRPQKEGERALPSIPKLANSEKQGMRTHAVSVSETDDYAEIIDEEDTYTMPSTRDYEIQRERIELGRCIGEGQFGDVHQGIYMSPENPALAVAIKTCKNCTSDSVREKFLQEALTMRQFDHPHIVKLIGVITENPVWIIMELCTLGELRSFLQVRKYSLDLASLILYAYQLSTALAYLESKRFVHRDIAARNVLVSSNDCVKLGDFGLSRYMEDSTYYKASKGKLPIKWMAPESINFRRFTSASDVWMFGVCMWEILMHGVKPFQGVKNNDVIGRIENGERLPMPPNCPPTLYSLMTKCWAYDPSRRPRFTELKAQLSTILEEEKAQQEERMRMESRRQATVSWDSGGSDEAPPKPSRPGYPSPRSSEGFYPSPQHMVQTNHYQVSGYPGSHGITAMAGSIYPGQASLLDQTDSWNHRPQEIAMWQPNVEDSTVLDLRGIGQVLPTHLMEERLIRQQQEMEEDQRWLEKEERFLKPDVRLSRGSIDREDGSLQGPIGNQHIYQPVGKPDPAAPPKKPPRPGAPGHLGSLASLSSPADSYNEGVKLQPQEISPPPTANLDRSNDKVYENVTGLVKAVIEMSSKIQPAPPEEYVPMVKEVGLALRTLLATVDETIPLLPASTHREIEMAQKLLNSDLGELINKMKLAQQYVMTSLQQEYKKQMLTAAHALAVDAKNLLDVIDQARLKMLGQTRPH
Sequence of Follistatin (Homo sapiens) (P19883 whole entry, looked up): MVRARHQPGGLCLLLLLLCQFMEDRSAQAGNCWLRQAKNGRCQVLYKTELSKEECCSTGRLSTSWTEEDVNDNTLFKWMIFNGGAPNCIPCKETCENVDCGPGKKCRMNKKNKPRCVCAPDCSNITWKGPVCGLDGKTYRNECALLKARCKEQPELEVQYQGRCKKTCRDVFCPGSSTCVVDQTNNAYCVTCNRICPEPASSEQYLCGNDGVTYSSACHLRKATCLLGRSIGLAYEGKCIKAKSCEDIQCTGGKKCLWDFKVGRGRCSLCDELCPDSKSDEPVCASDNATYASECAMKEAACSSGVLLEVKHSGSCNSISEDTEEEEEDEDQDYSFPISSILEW
Sequence of Fibroblast growth factor 2 (Homo sapiens) (P09038 whole entry, looked up): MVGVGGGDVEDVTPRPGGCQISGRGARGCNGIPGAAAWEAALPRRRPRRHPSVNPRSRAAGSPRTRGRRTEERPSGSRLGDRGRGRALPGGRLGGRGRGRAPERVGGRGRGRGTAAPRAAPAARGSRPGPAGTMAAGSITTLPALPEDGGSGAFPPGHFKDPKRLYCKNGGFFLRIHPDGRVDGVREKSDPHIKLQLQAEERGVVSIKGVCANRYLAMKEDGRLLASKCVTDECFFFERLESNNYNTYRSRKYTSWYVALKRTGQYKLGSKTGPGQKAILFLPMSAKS

CC(C)(C)OC(=O)CC[C@]1(C(=O)NCCN2CCOCC2)N=C(c2ccc(OCCCO)cc2)O[C@H]1c1ccccc1CN=[N+]=[N-]
composite z-score [1]: 2.63
composite z-score [2]: 1.17
composite z-score [3]: 1.17
composite z-score [4]: 0.75
composite z-score [5]: -0.651
composite z-score [6]: -0.962
z-score [7]: 0.22
composite z-score (Lefty1): -0.697
composite z-score [8]: 1.31
z-score [9]: -0.736 (inactive)

NC(=O)NCC#Cc1ccc2c(c1)[C@]1(C(=O)N2)[C@H](C(N)=O)[C@H]2C(=O)O[C@H](c3ccccc3)[C@H](c3ccccc3)N2[C@@H]1c1ccccc1OCCO
composite z-score [1]: -0.22
composite z-score [2]: 1.01
composite z-score [3]: -0.0788
composite z-score [4]: 0.543
composite z-score [5]: 1.23
composite z-score [6]: 0.66
z-score [7]: -0.525
composite z-score (Lefty1): 0.472
composite z-score [8]: 0.174
z-score [9]: 0.171 (inactive)

CCOC(=O)C[C@H]1[C@H](OC(=O)c2ccccc2-c2ccccc2)[C@@H](NC(=O)c2ccc(-c3ccccc3)cc2)c2cc(OCCCO)ccc2N1C(=O)Cc1ccc(OC)cc1
composite z-score [1]: -0.293
composite z-score [2]: -0.301
composite z-score [3]: 0.371
composite z-score [4]: 0.411
composite z-score [5]: 0.362
composite z-score [6]: 0.487
z-score [7]: 0.78
composite z-score (Lefty1): 0.566
composite z-score [8]: -0.12
z-score [9]: 0.393 (inactive)

CN1C2C=C(c3ccc(CO)cc3)C(C3C(=O)N(C(N)=O)C(=O)C32)C1c1cccs1 (stereo not given)
composite z-score [1]: -0.734
composite z-score [2]: -0.343
composite z-score [3]: -0.0644
composite z-score [4]: -0.25
composite z-score [5]: -0.513
composite z-score [6]: -0.676
z-score [7]: 1.38
composite z-score (Lefty1): 0.358
composite z-score [8]: -0.543
z-score [9]: -1.49 (inactive)

COC(=O)[C@@]1(Cc2ccccc2)[C@H]2c3cc(C(=O)N4CCCC4)n(CCN4CNCC4=O)c3C[C@H]2CN1C(=O)c1ccccc1
composite z-score [1]: 0.361
composite z-score [2]: 1.21
composite z-score [3]: 1.72
composite z-score [4]: 0.728
composite z-score [5]: 0.257
composite z-score [6]: -0.709
z-score [7]: 0.791
composite z-score (Lefty1): -0.0783
composite z-score [8]: 0.342
z-score [9]: 2.42 (inactive)

C[C@@H]1NC(=O)[C@H](Cc2ccccc2)NC(=O)[C@@]23C(=O)N[C@@H](Cc4ccccc4)C2[C@H](C)[C@@]2(C)O[C@H]2C3/C=C/C/C=C\CNC1=O (stereo not given in full)
composite z-score [1]: 0.0093
composite z-score [2]: -1.79
composite z-score [3]: -0.524
composite z-score [4]: -0.89
composite z-score [5]: 0.216
composite z-score [6]: 0.0447
z-score [7]: -0.0521
composite z-score (Lefty1): 0.256
composite z-score [8]: -0.906
z-score [9]: -0.0116 (inactive)

O=C(CS)NCCCCCCNC(=O)[C@@H]1C[C@@H]2C(=O)N[C@@H](Cc3ccccc3)C(=O)N2[C@@H]1c1ccc(O)cc1
composite z-score [1]: 2.75
composite z-score [2]: 1.24
composite z-score [3]: 0.874
composite z-score [4]: 0.255
composite z-score [5]: 1.38
composite z-score [6]: 1.73
z-score [7]: -1.39
composite z-score (Lefty1): 1.48
composite z-score [8]: 0.072
z-score [9]: -0.663 (inactive)

CC(=O)NCCCC[C@@H]1NC(=O)[C@@H]2C[C@H](C(=O)NCCCCCCN(C)C)[C@H](c3ccc(O)cc3)N2C1=O
composite z-score [1]: 2.82
composite z-score [2]: 1.26
composite z-score [3]: 0.383
composite z-score [4]: 0.53
composite z-score [5]: 1.34
composite z-score [6]: 1.56
z-score [7]: 0.543
composite z-score (Lefty1): 1.58
composite z-score [8]: 1.25
z-score [9]: -0.916 (inactive)

CO[C@H]1O[C@H](CO)[C@@H](OC(=O)CCc2ccccc2)[C@@H]2OC(=O)[C@H](Cc3cccc(Br)c3)C/C=C/C[C@@H](Cc3cccc(Br)c3)C(=O)O[C@@H]12
composite z-score [1]: 0.345
composite z-score [2]: 0.399
composite z-score [3]: -0.0961
composite z-score [4]: 0.0162
composite z-score [5]: -1.19
composite z-score [6]: -0.706
z-score [7]: 0.309
composite z-score (Lefty1): -0.752
composite z-score [8]: 0.978
z-score [9]: -1.07 (inactive)

C[C@@H]1C=CCC(=O)OC[C@H]2O[C@@H](C=C[C@@H]2O)[C@H](C)C=CCC(=O)OC[C@H]2O[C@H]1C=C[C@@H]2O
composite z-score [1]: 0.106
composite z-score [2]: -0.145
composite z-score [3]: -0.095
composite z-score [4]: -0.282
composite z-score [5]: 1.53
composite z-score [6]: 1.83
z-score [7]: 0.307
composite z-score (Lefty1): 1.75
composite z-score [8]: -0.312
z-score [9]: -0.304 (inactive)

C=CCNC(=O)[C@H]1[C@@H]2C(=O)O[C@@H](c3ccccc3)[C@@H](c3ccccc3)N2[C@@H](c2ccc(O)cc2)[C@]12C(=O)Nc1ccc(C#CCNC(N)=O)cc12
composite z-score [1]: -1.09
composite z-score [2]: -0.572
composite z-score [3]: 0.199
composite z-score [4]: -1.04
composite z-score [5]: 0.094
composite z-score [6]: -0.415
z-score [7]: -0.171
composite z-score (Lefty1): -0.886
composite z-score [8]: -0.52
z-score [9]: -1.25 (inactive)

C[C@@H]1CC[C@H]2C(=O)N3[C@@H](CC[C@@H](C)[C@@H]3c3cccc(N4CCOCC4)c3)C(=O)N2[C@H]1c1cccc(Br)c1
composite z-score [1]: 1.52
composite z-score [2]: 1.04
composite z-score [3]: -0.0269
composite z-score [4]: 0.783
composite z-score [5]: 1.12
composite z-score [6]: 0.555
z-score [7]: 2.96
composite z-score (Lefty1): 1.15
composite z-score [8]: 1.04
z-score [9]: -1.13 (inactive)

Cc1ccc(S[C@]2(C(=O)NCCCN(C)C)CC(=O)N(Cc3ccccc3)[C@@H]2c2ccc(CO)cc2I)cc1
composite z-score [1]: 0.412
composite z-score [2]: -0.0835
composite z-score [3]: 0.152
composite z-score [4]: 0.233
composite z-score [5]: -0.143
composite z-score [6]: -1.33
z-score [7]: 3.68
composite z-score (Lefty1): -0.892
composite z-score [8]: 0.876
z-score [9]: -0.0307 (inactive)

O=C1O[C@@H](c2ccccc2)[C@@H](c2ccccc2)N2[C@@H](c3ccc(O)cc3)[C@]3(C(=O)Nc4ccccc43)[C@@H](C(=O)N3CCN(c4ncccn4)CC3)[C@H]12
composite z-score [1]: 0.265
composite z-score [2]: 1.19
composite z-score [3]: 0.225
composite z-score [4]: 0.179
composite z-score [5]: 0.169
composite z-score [6]: -0.0433
z-score [7]: 0.948
composite z-score (Lefty1): -0.173
composite z-score [8]: -0.387
z-score [9]: -1.51 (inactive)
